Test results as given in the supplement of paper PMC6555819.

What was measured:
Experiment in all cases: PBM binding z-score (relative to random genomic background probes); higher = stronger binding; sequences stand for … in GC…GCGATTGACAGCGTAGAATGAAGG
[1] = tested on: FXR:RXRa (NR concentration 270 nM, RXRa partner concentration 90 nM)
Outline: (§1)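 Ligand-free nuclear receptor dimers were bound for 1 h to custom Agilent 4×180K protein-binding microarrays. Detection used antibodies against each partner (one per run). Binding z-scores rest on regression-normalized fluorescence, with random background probes as the reference.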

[2] = tested on: LXRa:RXRa (NR concentration 270 nM, RXRa partner concentration 90 nM)
Outline: as §1

[3] = tested on: LXRa homodimer (NR concentration 270 nM)
Outline: as §1

[4] = tested on: LXRb:RXRa (NR concentration 270 nM, RXRa partner concentration 90 nM)
Outline: as §1

[5] = tested on: LXRb homodimer (NR concentration 270 nM)
Outline: as §1

[6] = tested on: PPARa:RXRa (NR concentration 270 nM, RXRa partner concentration 90 nM)
Outline: as §1

[7] = tested on: PPARg:RXRa (NR concentration 180 nM, RXRa partner concentration 90 nM)
Outline: as §1

[8] = tested on: PPARg:RXRa 270nM:90nM, anti-RXR (NR concentration 270 nM, RXRa partner concentration 90 nM)
Outline: as §1

[9] = tested on: PPARg:RXRa 30nM:10nM, anti-RXR (NR concentration 30 nM, RXRa partner concentration 10 nM)
Outline: as §1

[10] = tested on: PPARg:RXRa 90nM:30nM, anti-RXR (NR concentration 90 nM, RXRa partner concentration 30 nM)
Outline: as §1

[11] = tested on: PPARg:RXRa DBDmut IVT, anti-RXR (DBD mutation: RXRa K156A/R161A, NR concentration 270 nM, RXRa partner concentration 90 nM)
Outline: as §1

[12] = tested on: PPARg:RXRa IVT, anti-PPARg (NR concentration 270 nM, RXRa partner concentration 90 nM)
Outline: as §1

[13] = tested on: PPARg DBDmut:RXRa IVT, anti-PPARg (DBD mutation: PPARg1 K132A/R137A, NR concentration 270 nM, RXRa partner concentration 90 nM)
Outline: as §1

[14] = tested on: PPARg DBDmut IVT, anti-PPARg (DBD mutation: PPARg1 K132A/R137A, NR concentration 270 nM)
Outline: as §1

[15] = tested on: PPARg homodimer (NR concentration 180 nM)
Outline: as §1

[16] = tested on: PXR:RXRa (NR concentration 270 nM, RXRa partner concentration 90 nM)
Outline: as §1

[17] = tested on: PXR homodimer (NR concentration 270 nM)
Outline: as §1

[18] = tested on: RARa:RXR (NR concentration 270 nM, RXRa partner concentration 90 nM)
Outline: as §1

[19] = tested on: RARa homodimer (NR concentration 270 nM)
Outline: as §1

[20] = tested on: RARb:RXRa (NR concentration 270 nM, RXRa partner concentration 90 nM)
Outline: as §1

Sequence	PBM binding z-score [1]	PBM binding z-score [2]	PBM binding z-score [3]	PBM binding z-score [4]	PBM binding z-score [5]	PBM binding z-score [6]	PBM binding z-score [7]	PBM binding z-score [8]	PBM binding z-score [9]	PBM binding z-score [10]	PBM binding z-score [11]	PBM binding z-score [12]	PBM binding z-score [13]	PBM binding z-score [14]	PBM binding z-score [15]	PBM binding z-score [16]	PBM binding z-score [17]	PBM binding z-score [18]	PBM binding z-score [19]	PBM binding z-score [20]
CCTACTGGGCCAGCAGGTCATTGATATCAACGTT	0.852	0.958	0.496	1.21	-0.78	2.51	2.26	2.84	1.09	2.63	3.7	4.16	-0.155	-0.528	1.02	1.46	-0.0906	1.8	-0.335	1.88
ATCGAAAGCTCGACGAGGTGAGTATACACCGTTT	-0.406	-0.524	-0.742	-0.456	-0.163	-0.348	0.614	-0.448	0.105	-0.367	-0.441	0.00949	0.478	0.316	-0.162	-0.321	-0.326	-0.226	-0.876	-0.148
GTTATTAGTTGAAAGGGCAACCGAATGATTCTCG	1.4	1.73	1.19	1.56	1.28	3.14	3.9	5.52	3.84	5.47	1.31	1.82	1.34	1.6	3.38	1.26	1.4	1.87	3.11	2.55
GGAACGAGGGGATTCGAGTTGATAGCATGGCGAT	-0.431	-0.53	-0.577	-0.641	-0.654	-0.413	0.315	-0.471	-0.474	-0.523	0.388	-0.0839	-1.62	-0.321	-1.3	0.0775	-0.14	-0.588	-0.71	-0.414
TAGCCTAGCTCATGCGGGCCAGTATAGTGTCGGC	-2.69	-1.21	-0.957	-1.4	-1.43	-1.23	-0.395	-1.21	-0.899	-0.925	-0.92	-0.527	-0.361	-0.899	-1.61	-1.02	-0.998	-1.04	-0.996	-1.16
CAAACTAGGTCACCGGAGGGTCAAAGTCCGCATG	5.69	5.1	1.95	4.16	0.645	5.86	8.8	7.65	4.96	7.5	8.31	8.77	2.75	0.546	4.78	5.16	0.605	6.42	1.73	4.89
CCTAGCAGGCCATGGTCACTCAAGCATTTCGCTT	-0.268	-0.369	-0.374	-0.307	-0.863	-0.349	-0.143	-0.198	-0.855	-0.418	1.57	0.401	-1.7	-1.39	-0.683	-0.611	-0.713	-0.498	-0.226	0.678
ATCTCTAGGTAAAGTTCTGTGAAAGATCGATAGA	0.326	0.57	0.294	0.0682	0.741	0.12	0.24	0.886	0.571	0.677	2.44	1.61	1.11	1.68	1.26	0.0126	0.619	0.484	0.939	0.419
